Experiment [1] deals with T1, Aspartate--tRNA(Asp/Asn) ligase (Mycobacterium tuberculosis (strain ATCC 25618 / H37Rv)) (UniProt P9WFW3).
T1 sequence (whole entry): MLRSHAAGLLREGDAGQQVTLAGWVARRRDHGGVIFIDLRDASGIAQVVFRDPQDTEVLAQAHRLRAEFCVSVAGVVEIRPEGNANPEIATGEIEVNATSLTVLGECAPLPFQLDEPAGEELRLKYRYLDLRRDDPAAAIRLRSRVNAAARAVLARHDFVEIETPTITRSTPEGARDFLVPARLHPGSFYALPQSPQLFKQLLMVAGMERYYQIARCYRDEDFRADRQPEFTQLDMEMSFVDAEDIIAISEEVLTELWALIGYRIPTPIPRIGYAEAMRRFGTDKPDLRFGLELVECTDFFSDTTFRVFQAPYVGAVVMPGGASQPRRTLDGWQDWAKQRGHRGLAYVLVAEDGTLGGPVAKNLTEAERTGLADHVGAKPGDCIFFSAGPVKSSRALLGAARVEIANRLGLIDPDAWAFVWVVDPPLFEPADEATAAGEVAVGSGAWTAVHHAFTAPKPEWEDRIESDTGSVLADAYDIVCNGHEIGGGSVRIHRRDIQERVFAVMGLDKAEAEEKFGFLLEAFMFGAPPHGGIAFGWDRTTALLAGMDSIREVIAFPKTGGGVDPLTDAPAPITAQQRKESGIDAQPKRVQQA
The experiment in a line: Assay for Asp RNA synthetase-1 from Mycobacterium tuberculosis. As to conditions: 30 µM. The experiment is classed as functional. Further details: scale not given: direction of the effect not stated beside the values.

In experiment [2] the target is Shiga toxin 2 (Escherichia coli O157:H7) (UniProt P09385+P09386). As to the kind of experiment: E. coli 0.157:H7 Shiga Toxin SOP - stx2 screening assay. The experiment is classed as functional. As to conditions: 30 µM. Details: scale not given: direction of the effect not stated beside the values.

Regarding `CCC(C)(NCC(=O)Nc1nc(C)cs1)c1nc(C)cs1` (centres undefined), the figures for the Percent Effect in experiment [1] and in experiment [2] were 2.89% and -28.4%, respectively.

Turning to `NC(=O)c1ccc(CN2CCCC(N3CCCC3)C2)cc1` (centres undefined), the Percent Effect in experiment [1] is -1.17%; in experiment [2] it was -4.76%.

For `CCN1CCC2(CCC(=O)N2Cc2cccc(C)n2)CC1`, the Percent Effect in experiment [1] was -3.94%; in experiment [2], 1.16%.

Regarding `Cc1ccsc1CN(CCN(C)C)Cc1ccccn1`, the Percent Effect in experiment [1] is -0.167%; in experiment [2], 1.36%.

For `c1coc(CN2Cc3nccn3CC(Cn3cncn3)C2)c1` (centres undefined), the Percent Effect in experiment [1] was -0.866%; in experiment [2], -9.64%.

For the molecule `CN(C(=O)Cc1c[nH]c2ccccc12)C1CCN(c2ccccn2)CC1`, the results for the Percent Effect in experiment [1] and in experiment [2] were -1.54% and 5.44%, respectively.

Consider `Cc1nc(CN2CCc3ncnc(C)c3CC2)cs1`, for which the Percent Effect in experiment [1] was -3.93%; in experiment [2], -9.46%.

For `Cc1ccc2c(c1)c(CNC(=O)C1CCN(C(C)C)CC1)nn2C`, the results for the Percent Effect in experiment [1] and in experiment [2] were -0.814% and -2.96%, respectively.

On to `O=C(c1ccn(-c2cccc(F)c2)n1)N1CCCC(n2cccn2)C1` (centres undefined), for which the Percent Effect in experiment [1] was -2.68%; in experiment [2], 1.81%.

Regarding `O=C(NCCN1CCCCC1)c1scnc1Cl`, the Percent Effect in experiment [1] is -1.07%; in experiment [2], 30.3%.

As for `CN(C)c1cc(CNC(=O)c2ccc(=O)[nH]n2)ccn1`, the values for the Percent Effect in experiment [1] and in experiment [2] were -3.92% and -29.1%, respectively.

For `Cn1ccc(C(=O)NCc2cccc(CN3CCCC3)c2)cc1=O`, the figures for the Percent Effect in experiment [1] and in experiment [2] were 1.53% and -46.4%, respectively.

On to `Cc1noc(C)c1C1CCCN1C(=O)CN1CC2(CCNCC2)OC1=O` (centres undefined), for which the Percent Effect in experiment [1] was -0.658%; in experiment [2], -21%.

With `O=C(NC[C@]12COC[C@H]1CN(C1CCOCC1)C2)c1ccco1`, the Percent Effect in experiment [1] is 1.57%; in experiment [2], -3.12%.

Take `Cc1nn(C)c(C)c1C1CCCN1Cc1noc(C2CC2)n1` (centres undefined): the Percent Effect was found to be 6.1% in experiment [1] and 16.3% in experiment [2].

For the molecule `CC(C1CC1)N(C(=O)NCCCn1nc2ccccn2c1=O)C1CC1` (centres undefined), the Percent Effect in experiment [1] was 1.26%; in experiment [2], -15.6%.

For the molecule `CCN(Cc1cccc2c1OCO2)C(=O)C(C)c1cccnc1` (centres undefined), the Percent Effect in experiment [1] was 1.18%; in experiment [2] it was -4.53%.

As to `Cc1cc(C(=O)N2CC[C@@H]3CN(c4ncccn4)CCO[C@@H]3C2)c(C)o1`, the Percent Effect in experiment [1] was 7.23%; in experiment [2], -7.5%.

For the molecule `CC(Cn1ccnc1)NC(=O)C1(c2ccc3c(c2)OCCO3)CCCC1` (centres undefined), the figures for the Percent Effect in experiment [1] and in experiment [2] were -0.0286% and -20.7%, respectively.

For the molecule `Cc1nnc(NC(=O)NCc2ccc(N3CCN(C)CC3)nc2)s1`, the Percent Effect in experiment [1] stood at 3.74%; in experiment [2] it was 24.2%.

Take `Cc1cccc(NC2CCN(C(=O)Nc3cc(C)on3)CC2)n1`: the Percent Effect in experiment [1] is -5.71%; in experiment [2] it was -63.5%.

In the case of `CN1[C@H](CN2CCCC2)C[C@@H]2CN(C(=O)Cc3cccs3)CC[C@@H]21`, the Percent Effect in experiment [1] was 3.89%; in experiment [2], -16%.

`CN(C)c1ccc(CNc2cncc(-n3cccn3)n2)cc1`: the figures for the Percent Effect in experiment [1] and in experiment [2] were -4.37% and -28%, respectively.

For the molecule `CCc1nc(CN2CCCN(C(=O)CCc3ccco3)CC2)cs1`, the Percent Effect in experiment [1] was -4.26%; in experiment [2], -71.2%.

For the molecule `N#Cc1ccc(C(=O)N2CCC3(CC2)C(=O)Nc2ccccc23)cn1`, the Percent Effect in experiment [1] stood at 6.62%; in experiment [2], 1.52%.

Consider `CC(C)c1nc2n(n1)CC(NCc1ncc(-c3ccccc3)o1)CC2` (centres undefined), for which the Percent Effect is -5.88% in experiment [1] and -9.35% in experiment [2].

On to `Cc1ccc(S(=O)(=O)NC(=O)c2cccc3c2OCCO3)c(C)c1`, for which the Percent Effect in experiment [1] was -3.08%; in experiment [2], -9.09%.

As to `CCOCC(=O)N1CCC(Oc2ccc(Cl)cn2)CC1`, the Percent Effect in experiment [1] was -2.08%; in experiment [2], -2.19%.

As to `Fc1cccc(-c2nc(CN3CCOC(Cn4cccn4)C3)co2)c1` (centres undefined), the Percent Effect in experiment [1] was 2.49%; in experiment [2], 24.3%.

Regarding `O=C1CCCN1Cc1nnc2n1CCN(Cc1ccoc1)CC2`, the values for the Percent Effect in experiment [1] and in experiment [2] were 1.71% and -17.6%, respectively.

In the case of `O=C(Nc1ccccc1F)N(CCO)Cc1ccsc1`, the Percent Effect was -3.39% in experiment [1] and 20.3% in experiment [2].

Consider `CC(=O)c1cccc(NC(=O)COc2c(C)n(C)ccc2=O)c1`, for which the Percent Effect is 1.07% in experiment [1] and -59.3% in experiment [2].

Regarding `CC(C)c1nc(C2CCCN(Cc3nnc(C4CC4)o3)C2)no1` (centres undefined), the Percent Effect was -2.16% in experiment [1] and -7.91% in experiment [2].

In the case of `O=C(c1cccc2c1OCO2)N1CCCC1c1noc(C2CC2)n1` (centres undefined), the Percent Effect in experiment [1] was -11.7%; in experiment [2], -15.1%.

Take `Cc1nc(C2CCCN2C(=O)c2cnns2)no1` (centres undefined): the Percent Effect is -4.19% in experiment [1] and 27.5% in experiment [2].

For the molecule `Cc1cc(CN(C)C(=O)C2CCCN(C(=O)c3ccc(Cl)cc3)C2)no1` (centres undefined), the figures for the Percent Effect in experiment [1] and in experiment [2] were 8.83% and -26.7%, respectively.

For the molecule `COc1ccc(C[C@H]2CN(C(=O)CN(C)C)CC[C@H]2OC)cc1`, the Percent Effect in experiment [1] was 0.341%; in experiment [2], -5.78%.

For `CN(C)CC(=O)N1CCC2(CC1)CN(c1ccsc1)C(=O)CO2`, the results for the Percent Effect in experiment [1] and in experiment [2] were 5.4% and -4%, respectively.

As for `Cc1ccc(NC(=O)Cn2cc(I)cn2)cc1`, the Percent Effect in experiment [1] was 1.25%; in experiment [2], -45.6%.

As for `COc1ccc(CN2CCC(O)CC2)c(OC)c1`, the Percent Effect in experiment [1] was -2.06%; in experiment [2] it was 7.95%.

For the molecule `COc1cccc2cc(CNC(=O)N3CCCC(O)C3)oc12` (centres undefined), the figures for the Percent Effect in experiment [1] and in experiment [2] were -4.17% and -15.3%, respectively.

Consider `Cc1cc(CNC2CCCN(c3cccnn3)C2)no1` (centres undefined), for which the results for the Percent Effect in experiment [1] and in experiment [2] were 6.9% and -69.6%, respectively.

As for `Cc1cc(OCC(=O)N2CCCC(c3noc(C)n3)C2)no1` (centres undefined), the figures for the Percent Effect in experiment [1] and in experiment [2] were -1.75% and -41.1%, respectively.

As for `CCn1ccnc1CNCC1CCCN1c1cccnn1` (centres undefined), the Percent Effect is -8.36% in experiment [1] and 6.68% in experiment [2].

For the molecule `CCn1cc2c(n1)CN(Cc1nccs1)CC2COCC1CC1` (centres undefined), the Percent Effect in experiment [1] is 5.78%; in experiment [2] it was -5.95%.

As to `CC(C(=O)Nc1cccc(N2CCCCC2)c1)n1cncn1` (centres undefined), the Percent Effect in experiment [1] came out at 2.19%; in experiment [2] it was 2.83%.

With `CCOc1cccc(C(=O)NCCC(=O)Nc2ccncc2)c1`, the Percent Effect in experiment [1] is -3.32%; in experiment [2], -80.5%.

(Values after ChEMBL document CHEMBL3988442, “University of Dundee, Small-Polar-MMV Screening Library” (2021).)
